Data from PubChem BioAssay AID488969 (Vanderbilt High Throughput Screening Facility, 2010).
Over roughly 110,000 compounds, “z-score” has its median near -0.1; the highest 2% begin near 2. The sample holds the highest values, similar compounds and a random draw of the others, so the mix is not that of the screen. Activity calls are given as the source filed them.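 Rule for the calls: active = z-score in the third read window above 3 or below -3; inactive = the rest.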

Molecular target: Metabotropic glutamate receptor 8 (Rattus norvegicus) (UniProt P70579)
Sequence (P70579 whole entry, looked up): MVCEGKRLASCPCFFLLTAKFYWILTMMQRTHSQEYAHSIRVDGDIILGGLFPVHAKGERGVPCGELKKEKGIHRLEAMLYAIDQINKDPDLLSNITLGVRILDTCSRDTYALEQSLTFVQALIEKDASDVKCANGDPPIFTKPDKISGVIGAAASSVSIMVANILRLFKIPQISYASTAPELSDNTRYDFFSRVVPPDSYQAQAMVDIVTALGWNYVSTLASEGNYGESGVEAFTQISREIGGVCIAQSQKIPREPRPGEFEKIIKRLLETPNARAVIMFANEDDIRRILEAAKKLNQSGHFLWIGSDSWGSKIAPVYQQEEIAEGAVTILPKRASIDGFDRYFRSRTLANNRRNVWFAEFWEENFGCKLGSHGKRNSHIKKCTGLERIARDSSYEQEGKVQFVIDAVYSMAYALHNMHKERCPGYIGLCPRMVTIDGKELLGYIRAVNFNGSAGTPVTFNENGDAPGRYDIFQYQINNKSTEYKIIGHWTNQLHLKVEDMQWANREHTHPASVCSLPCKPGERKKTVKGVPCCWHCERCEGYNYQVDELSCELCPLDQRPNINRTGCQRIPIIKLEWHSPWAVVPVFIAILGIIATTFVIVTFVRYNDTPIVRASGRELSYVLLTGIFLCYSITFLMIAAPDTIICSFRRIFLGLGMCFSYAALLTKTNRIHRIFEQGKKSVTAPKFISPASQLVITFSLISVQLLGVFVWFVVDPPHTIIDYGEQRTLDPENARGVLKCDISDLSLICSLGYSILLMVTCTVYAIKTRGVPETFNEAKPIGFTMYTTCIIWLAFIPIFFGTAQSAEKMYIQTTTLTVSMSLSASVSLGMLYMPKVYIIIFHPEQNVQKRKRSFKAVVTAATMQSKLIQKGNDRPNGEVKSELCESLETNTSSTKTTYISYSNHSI
Test: mGluR8 Gi/Go-coupled signaling modulation – cell-based, rat, thallium flux, HTS, primary screen (AID 488969)
Settings: HEK293 rat mGluR8, GIRK (G protein-gated inwardly rectifying potassium channel) thallium flux, FluoZin2; at 10 µM; stronger effect = higher value; submaximal glutamate (EC20) added with thallium

SMILES	z-score
O=C1CN(C(=O)CSc2nc3ccccc3c(=O)n2Cc2ccc(F)cc2)c2ccccc2N1	3.79 (active)
COc1ccccc1NC(=O)COC(=O)c1ccc2c(c1)nc(C)n2-c1ccccc1	-0.283
COc1ccc(-c2[nH]ncc2/C=N\NC(=O)c2ccc(C(C)(C)C)cc2)cc1OC	-0.413
CCCc1nc2ccc(NC(=O)c3cccs3)cc2c(=O)n1Cc1ccc(Cl)cc1	-0.155
Cc1nnc(SCC(=O)N2c3ccccc3C(C)(c3ccccc3)CC2(C)C)s1 (configuration not stated)	0.611
CNC(=O)NC(=O)CSc1nc2ccccc2n1CCOC	-0.465
COC(=O)c1ccc(Cl)c(NC(=O)CN2CCOCC2)c1	0.185
CCCS(=O)(=O)N1CCCC(C(=O)NC2CCCCC2)C1 (configuration not stated)	0.0604
O/N=C/c1cc(Cl)ccc1OCc1cccc2ccccc12	2.76
CCn1c(-c2cc3ccccc3cc2O)n[nH]c1=S	2.62
Oc1[nH]c2ccccc2c1N=Nc1ccc(F)cc1	-0.405
COc1cc(NC(=O)c2ccco2)c(OC)cc1NC(=O)CSc1nnc(-c2cccs2)n1C	-1.07
CCOC(=O)N1CCN(C(=O)c2nc3ccccc3s2)CC1	2.8
CCn1c(COc2ccc(C)cc2)nnc1SCc1nc2ccccc2[nH]1	-0.0293
Cc1ccccc1-c1noc(-c2ccc(Cl)cc2)n1	-0.0855
O=C1CC(=C2c3ccccc3-c3ccccc32)C(=O)N1CCN1CCN(c2cccc(Cl)c2)CC1	-0.0614

SMILES	z-score
N#Cc1cccc(NC(=O)Nc2cccs2)c1	2.55
O=C(Nn1cnnc1)c1ccccc1CCc1ccccc1	0.0675
Cc1cc(/C=N\NC(=O)CC(=O)NC2CCCCC2)c(C)n1-c1cccc(Cl)c1Cl	-0.438
CCOc1ccc(C(=O)Nc2ccc3c(c2)OCCO3)cc1OC	-0.705
O=C(CN1C(=O)c2ccccc2C1=O)N1CCN(c2nnc(-c3ccccc3)c3ccccc23)CC1	0.179
CCOc1ccccc1NC(=O)c1cccc(NC(=O)CC(c2ccccc2)c2ccccc2)c1	-0.177
CCS(=O)(=O)N1CCN(C(=O)C(c2ccccc2)c2ccccc2)CC1	-0.138
Cn1c(SCC(=O)c2ccccc2F)nnc1C1CC1	-0.74
O=Cc1cn(CC(=O)N2CCOCC2)c2ccccc12	-0.773
OCCn1c(SC2CCCCC2)nc2ccccc21	0.162
CCOC(=O)c1c(NS(=O)(=O)Cc2ccccc2)sc2c1CCCC2	17.1 (active)
O=C(Cc1ccc(Cl)cc1)NC(=S)Nc1ccccc1N1CCOCC1	0.883
CSc1ccccc1NC(=O)Nc1ccc(F)c(Cl)c1	-0.197
Brc1ccc(NCc2cccc3ccccc23)nc1	-0.475
Cc1ccn2c(NC3CCCCC3)c(C(C)C)nc2c1	2.52
CC(C)c1ccc(/C=N/Nc2ccc(C(=O)O)cc2)cc1	-0.222
